From PubChem BioAssay AID1347418 (Sanford-Burnham Center for Chemical Genomics, 2020)
Screen size: about 1,300 compounds; about 750 (58%) were called active. Some of the results follow.

The compounds below were run against Sulfhydryl oxidase 1 (Homo sapiens) (UniProt O00391) (assay: inhibition of human sulfhydryl oxidase QSOX1 – biochemical, ROS-Glo H2O2 luminescence, HTS, primary screen (AID 1347418)). Conditions: recombinant QSOX1, ROS-Glo H2O2 luminescence; at 12.5 µM; stronger effect = higher value; active = any value above zero.
Sequence of Sulfhydryl oxidase 1 (Homo sapiens) (O00391 whole entry, looked up): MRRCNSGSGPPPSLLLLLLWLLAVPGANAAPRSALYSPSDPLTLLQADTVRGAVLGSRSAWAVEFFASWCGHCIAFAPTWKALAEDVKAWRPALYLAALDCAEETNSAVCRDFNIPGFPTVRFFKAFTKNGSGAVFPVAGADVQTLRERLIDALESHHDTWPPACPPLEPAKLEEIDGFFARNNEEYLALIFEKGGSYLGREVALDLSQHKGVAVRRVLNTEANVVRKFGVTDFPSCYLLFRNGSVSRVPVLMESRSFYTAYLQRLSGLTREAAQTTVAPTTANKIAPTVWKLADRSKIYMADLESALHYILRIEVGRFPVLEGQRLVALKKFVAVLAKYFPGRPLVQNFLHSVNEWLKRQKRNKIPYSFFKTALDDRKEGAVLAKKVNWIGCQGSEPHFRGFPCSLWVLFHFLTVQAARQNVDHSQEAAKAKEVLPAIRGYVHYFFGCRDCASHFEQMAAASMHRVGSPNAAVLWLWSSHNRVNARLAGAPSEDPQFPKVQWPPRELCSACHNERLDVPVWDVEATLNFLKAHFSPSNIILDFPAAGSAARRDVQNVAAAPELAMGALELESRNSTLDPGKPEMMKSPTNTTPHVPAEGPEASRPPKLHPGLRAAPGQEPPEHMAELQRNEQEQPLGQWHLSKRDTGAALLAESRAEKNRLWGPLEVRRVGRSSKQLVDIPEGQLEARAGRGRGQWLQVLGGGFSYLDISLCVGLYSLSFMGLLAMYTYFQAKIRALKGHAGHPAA
For `OC[C@H]1O[C@@H](n2cnc3c(NC4CCCCC4)ncnc32)[C@H](O)[C@@H]1O`, the inhibition was 4.8% (active). In the case of `O=C(N[C@@H](Cc1ccccc1)C(=O)CCl)OCc1ccccc1`, the inhibition is reported as -6.4% (inactive). For `CC(C)(C)c1ccc(C(=O)CCCN2CCC(OC(c3ccccc3)c3ccccc3)CC2)cc1`, the inhibition was -3.2% (inactive). In the case of `CCN(CC)CCn1c(=O)c(Cc2ccc(OC)cc2)nc2ccccc21`, the inhibition is reported as 1.7% (active). With `CCN(CC)c1ncnc2c1ncn2[C@@H]1O[C@H](COP(=O)(O)OP(=O)(O)C(Br)(Br)P(=O)(O)O)[C@@H](O)[C@H]1O` the inhibition was -1% (inactive). With `Oc1ccccc1O` the inhibition was 5.6% (active). `CNCCCC12CCC(c3ccccc31)c1ccccc12` was tested, and the inhibition was -2.7% (inactive). `O=C(Nc1nc2ccccc2n1CCN1CCOCC1)c1cccc([N+](=O)[O-])c1` was tested, and the inhibition was 0.4% (active). For `CCOC(=O)c1cnc2c(cnn2CC)c1NN=C(C)C`, the inhibition was 0.7% (active). For `O=C1Cc2cc(CCN3CCN(c4nsc5ccccc45)CC3)c(Cl)cc2N1`, the inhibition was 8.8% (active). `O[Si](CCCN1CCCCC1)(c1ccc(F)cc1)C1CCCCC1` (configuration not stated) was tested, and the inhibition was -3.8% (inactive). `Oc1ccc(Cn2cc[nH]c2=S)cc1` was tested, and the inhibition was 5.9% (active). `OC(CN1CCN(c2cccc(Cl)c2)CC1)C(c1ccccc1)c1ccccc1` (configuration not stated) was tested, and the inhibition was 5.1% (active). `Fc1ccc(C(c2ccc(F)cc2)N2CCN(C/C=C/c3ccccc3)CC2)cc1` was tested, and the inhibition was 0.4% (active). For `COCCOC(=O)C1=C(C)NC(C)=C(C(=O)OC(C)C)C1c1cccc([N+](=O)[O-])c1` (configuration not stated), the inhibition was -2.5% (inactive). For `N[C@H](C(=O)O)[C@H](O)C(=O)O`, the inhibition was 0.9% (active). With `OCC1O[C@H](O)C(Cl)C(O)C1O` (some centres not stated) the inhibition was 4.9% (active). `Oc1ccc2ccccc2c1SSc1c(O)ccc2ccccc12` was tested, and the inhibition was 34.9% (active). In the case of `O=C(CCNNC(=O)c1ccncc1)NCc1ccccc1`, the inhibition is reported as 3.1% (active). In the case of `CN1CCc2cc(Cl)c(O)cc2[C@@H](c2ccccc2)C1`, the inhibition is reported as 10.2% (active). With `Cc1nc2ccccn2c(=O)c1CCN1CCC(C(=O)c2ccc(F)cc2)CC1` the inhibition was -1.4% (inactive). For `N[C@H]1CONC1=O`, the inhibition was -12.9% (inactive). For `O=C(O)CCC(=O)N1CCCC1C(=O)O` (configuration not stated), the inhibition was 4.1% (active). For `CNC(=O)[C@H]1O[C@@H](n2cnc3c(NCc4cccc(I)c4)ncnc32)C(O)[C@H]1O` (some centres not stated), the inhibition was -1.8% (inactive). `Cc1cc2c(cc1Cl)N(C(=O)Nc1ccnc3ccccc13)CC2` was tested, and the inhibition was 16.8% (active). For `O=C(c1ccc(Cl)cc1)N1CCN(c2ccc([N+](=O)[O-])c3ncccc23)CC1`, the inhibition was 1.5% (active). For `COc1cc(Cc2cnc(N)nc2N)cc(OC)c1OC`, the inhibition was 0.5% (active). `CC(C)NCC(O)COc1cccc2ccccc12` (configuration not stated) was tested, and the inhibition was -1.6% (inactive). In the case of `O=C1C2C=CC=CC2=NC(=S)N1CCN1CCC(=C(c2ccc(F)cc2)c2ccc(F)cc2)CC1` (configuration not stated), the inhibition is reported as 4.4% (active). `CC(C)(C)c1ccc(/C=C/C(=O)Nc2ccc3c(c2)OCCO3)cc1` was tested, and the inhibition was -1.6% (inactive). For `CC(N)=NCCCC[C@@H](N)C(=O)O`, the inhibition was -0.6% (inactive). For `C=C[C@H]1CN2CC[C@@H]1C[C@@H]2[C@H](O)c1ccnc2ccc(OC)cc12`, the inhibition was -1.1% (inactive). In the case of `COc1ccccc1N1CCN(CC(O)COc2cccc3ccccc23)CC1` (configuration not stated), the inhibition is reported as 8.9% (active). With `CC(C(=O)O)c1cccc(C(=O)c2ccccc2)c1` (configuration not stated) the inhibition was -2.4% (inactive). With `O=C1NCc2c1c1c3ccccc3[nH]c1c1[nH]c3ccccc3c21` the inhibition was 2.6% (active). In the case of `C#CCn1c(=O)c2c(ncn2C)n(C)c1=O`, the inhibition is reported as -0.9% (inactive). In the case of `OCCN1CCN(CCCN2c3ccccc3Sc3ccc(C(F)(F)F)cc32)CC1`, the inhibition is reported as 43.6% (active). With `CCCCC#Cc1nc(NC)c2ncn([C@@H]3O[C@H](CO)C(O)[C@@H]3O)c2n1` (some centres not stated) the inhibition was -4.5% (inactive). For `CNC(=O)Oc1ccc2c(c1)[C@]1(C)CCN(C)[C@@H]1N2C`, the inhibition was 2.6% (active). For `CN(C)CCOC(=O)COc1ccc(Cl)cc1`, the inhibition was -2.9% (inactive). `Nc1nnc(-c2cccc(Cl)c2Cl)c(N)n1` was tested, and the inhibition was -3.6% (inactive). With `C[C@]12CCC(=O)C=C1CC[C@@H]1[C@@H]2C(=O)C[C@@]2(C)[C@H]1CC[C@]2(O)C(=O)CO` the inhibition was 4.5% (active). `Cc1ccc2nc(CN(CCN(Cc3nc4ccc(C)cc4[nH]3)Cc3nc4ccc(C)cc4[nH]3)Cc3nc4ccc(C)cc4[nH]3)[nH]c2c1` was tested, and the inhibition was -0.7% (inactive). With `O=C1c2c(O)ccc(O)c2C(=O)c2c(NCCNCCO)ccc(NCCNCCO)c21` the inhibition was 42% (active). For `CCN(CC)CCCN(c1ccccc1)C1Cc2ccccc2C1`, the inhibition was 40.2% (active). With `CCCCCN(CCCCC)C(=O)C(CCC(=O)O)NC(=O)c1ccc(Cl)c(Cl)c1` (configuration not stated) the inhibition was 3% (active). `Fc1ccc(C(OCCCc2cnc[nH]2)c2ccc(F)cc2)cc1` was tested, and the inhibition was 4.3% (active). For `Oc1ccc(O)cc1`, the inhibition was 11.1% (active). In the case of `NC/C=C/C(=O)O`, the inhibition is reported as -2.4% (inactive). With `CC1=C(/C=C/C(C)=C/C=C/C(C)=C/C(=O)Nc2ccc(O)cc2)C(C)(C)CCC1` the inhibition was 1.8% (active). `NC(=O)OCC(COC(N)=O)c1ccccc1` was tested, and the inhibition was 1.7% (active). With `C=C1C(=O)O[C@@H]2[C@H]3O[C@]3(C)CCC=C(C)CC[C@@H]12` the inhibition was 0.5% (active). For `CCC1(c2ccccc2)C(=O)NCNC1=O`, the inhibition was 2.4% (active). For `NC(=O)c1ccc2[nH]ccc2c1`, the inhibition was 0.6% (active). `CC1(C)C(=O)N(CCN2CCC(C(=O)c3ccc(F)cc3)CC2)c2ccccc21` was tested, and the inhibition was -1.4% (inactive). In the case of `COc1ccccc1OCC(O)CN1CCN(CC(=O)Nc2c(C)cccc2C)CC1` (configuration not stated), the inhibition is reported as 3.9% (active). In the case of `O=S(=O)(c1cccc2c(I)cccc12)N1CCCNCC1`, the inhibition is reported as 8.3% (active). `COC(=O)C1=CO[C@@H](O)[C@@H]2C(CO)=CC[C@H]12` was tested, and the inhibition was -3.2% (inactive). `O.O.[NH2-].[NH2-].[NH2-].[NH2-].[NH2-].[NH2-].[NH2-].[NH2-].[NH2-].[NH2-].[NH2-].[NH2-].[NH2-].[NH2-].[Ru].[Ru].[Ru]` was tested, and the inhibition was 20.7% (active). With `NC(=O)CC[C@H](N)C(=O)O` the inhibition was 2.8% (active). For `Nc1nc(Cl)nc2c1ncn2[C@@H]1O[C@H](CO)[C@H](O)C1O` (some centres not stated), the inhibition was -0.3% (inactive). For `CC(C)C(=O)c1c(C(C)C)nn2ccccc12`, the inhibition was -4.2% (inactive). `CC(CCc1ccc(O)cc1)NCCc1ccc(O)c(O)c1` (configuration not stated) was tested, and the inhibition was 17.1% (active). `COc1cccc2c1[C@@H]1CN(CCCCn3c(=O)[nH]c4c(sc5ncc(-c6ccccc6)nc54)c3=O)C[C@@H]1CO2` was tested, and the inhibition was -1.5% (inactive). For `CNC[C@H](O)c1cccc(O)c1`, the inhibition was -3.5% (inactive). In the case of `NC(=O)NO`, the inhibition is reported as -13.4% (inactive). For `NCCNS(=O)(=O)c1cccc2c(Cl)cccc12`, the inhibition was 0.1% (active). `Nc1nc(N)c2nc(CNc3ccc(C(=O)NC(CCC(=O)O)C(=O)O)cc3)cnc2n1` (configuration not stated) was tested, and the inhibition was 0.7% (active). For `NC(N)=NC(=O)c1nc(Cl)c(N2CCCCCC2)nc1N`, the inhibition was 1.7% (active). For `c1ccc([C@H]2CN3CCSC3=N2)cc1`, the inhibition was -2.6% (inactive). For `NOCC(=O)O`, the inhibition was -7.4% (inactive). `O=C(O)c1ccccc1Nc1ccccc1` was tested, and the inhibition was 42.7% (active). With `CC1=C(CC(=O)O)c2cc(F)ccc2/C1=C\c1ccc(S(C)=O)cc1` (configuration not stated) the inhibition was -0.4% (inactive). With `O=C(O)CCc1ccc(NCc2cccc(Oc3ccccc3)c2)cc1` the inhibition was 13.1% (active). With `CCCC(CCC)C(=O)O` the inhibition was -0.3% (inactive). In the case of `CC(=O)Nc1nnc(S(N)(=O)=O)s1`, the inhibition is reported as 0.8% (active). For `COc1cc(/C=C(\C#N)C(=O)c2ccc(O)c(O)c2)cc(I)c1O`, the inhibition was 27.3% (active). With `Clc1ccc(C(c2ccccc2Cl)C(Cl)Cl)cc1` (configuration not stated) the inhibition was 22.6% (active). `CNc1cc(NS(=O)(=O)c2ccc(N)cc2)nc(NC)n1` was tested, and the inhibition was 3.7% (active). In the case of `COc1cccc(OC)c1OCCNCC1CSc2ccccc2O1` (configuration not stated), the inhibition is reported as -0.7% (inactive). `CC(C)NCC(O)COc1cccc2[nH]ccc12` (configuration not stated) was tested, and the inhibition was 1.4% (active). In the case of `COc1cc2nc(N3CCN(C(=O)c4ccco4)CC3)nc(N)c2cc1OC`, the inhibition is reported as -0.3% (inactive). `Cc1ccc2c(c1)C(N1CCN(C)CC1)=Nc1cccnc1N2` was tested, and the inhibition was 15.5% (active). For `CCCCC/C=C\CC(O)/C=C/c1cccc(CC(O)CCCCO)n1` (configuration not stated), the inhibition was -0.7% (inactive). For `COc1cc2c(cc1OC)-c1cc(=Nc3c(C)cc(C)cc3C)n(C)c(=O)n1CC2`, the inhibition was -1.4% (inactive). For `COc1ccc2c(c1)CCC1C2CC[C@@]2(C)C1CC[C@@H]2NCCCCCCN1C(=O)C=CC1=O` (some centres not stated), the inhibition was -7.4% (inactive). For `CN(C)c1ccc(/C=C2\C(=O)Nc3ccccc32)cc1`, the inhibition was 42.8% (active). With `O=[N+]([O-])c1ccc(CSc2ncnc3c2ncn3[C@@H]2O[C@H](CO)[C@H](O)C2O)cc1` (some centres not stated) the inhibition was -2.9% (inactive). For `Cc1nc(N=NC2=[C+]C3=C(C=C([N+](=O)[O-])[C+]=C3S(=O)(=O)[O-])C(S(=O)(=O)[O-])=[C+]2)c(COP(=O)([O-])O)c(C=O)c1O`, the inhibition was 2.8% (active). For `COc1ccc(Cc2nccc3cc(OC)c(OC)cc23)cc1OC`, the inhibition was 3.3% (active). `CCc1c(C(=O)NCCc2ccc(N3CCCCC3)cc2)[nH]c2ccc(Cl)cc12` was tested, and the inhibition was 1.2% (active). With `CC(N=C(NC#N)Nc1ccncc1)C(C)(C)C` (configuration not stated) the inhibition was 4.4% (active). In the case of `Nc1ccc(CCNc2ncnc3c2ncn3C2OC(CO)C(O)C2O)cc1` (configuration not stated), the inhibition is reported as 4% (active). `Cc1ccc(N(CC2=NCCN2)c2cccc(O)c2)cc1` was tested, and the inhibition was 34.7% (active). For `CCc1ccc(/C=C2/SC(=S)NC2=O)cc1`, the inhibition was -3% (inactive). `NC1(C(=O)O)CCc2cc(C(=O)O)ccc21` (configuration not stated) was tested, and the inhibition was -2.9% (inactive). With `O=C1C(SCCO)=C(SCCO)C(=O)c2ccccc21` the inhibition was -58.7% (inactive).
